# Data from PubChem BioAssay (Tox21).
# Results filed as inconclusive are left out. Where a call stands in place of a potency, no number is given. A number with no mark means an inactive call. Calls of active or inactive are those of the source. Unless noted, calls come from the whole dose curve; as a rule, active = well fitted curve in the direction sought with a large enough effect in the repeat runs; inconclusive = weak or mixed curves; inactive = no such curve, though single readings can be large; an effect the other way counts as inactive or inconclusive.
# Legend:
# [1] = qHTS assay to identify small molecule antagonists of the thyroid receptor (TR) signaling pathway - cell viability counter screen (AID 743064); note: nearly all actives have a fitted effect of over 50% in size; note: potency is the fitted concentration of half-maximal effect
# Procedure, shortened: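 GH3.TRE-Luc cells, 4 h pre-plating; cpd + T3 1 nM final; 37 °C 23.5 h; CellTiter-Fluor 30 min; fluorescence read.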
# [2] = qHTS assay to identify small molecule antagonists of the thyroid receptor (TR) signaling pathway (AID 743065); note: nearly all actives have a fitted effect of over 55% in size; note: potency is the fitted concentration of half-maximal effect; for activity, negative = inhibition: series mostly up to about 70 µM
# Procedure, shortened: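 GH3.TRE-Luc rat pituitary cells (two TREs driving luciferase) were dosed with compound, then stimulated with 1 nM T3 (final) for 23.5 h at 37 C. ONE-Glo luminescence was the read-out, with CellTiter-Fluor fluorescence as the cytotoxicity counter-screen.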
# [3] = test system: thyroid hormone receptor (rat, GH3 cells); test: qHTS assay to identify small molecule agonists of the thyroid receptor (TR) signaling pathway (AID 743066; calls by dose curve)
# [4] = qHTS assay to identify small molecule antagonists of the estrogen receptor alpha (ER-alpha) signaling pathway - cell viability counter screen (AID 743074; calls by dose curve; note: nearly all actives have a fitted effect of over 45% in size)
# [5] = qHTS assay to identify small molecule antagonists of the estrogen receptor alpha (ER-alpha) signaling pathway using the BG1 cell line (AID 743080; calls by dose curve; note: series mostly up to about 70 µM; nearly all actives have a fitted effect of over 25% in size)
# Procedure, shortened: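 Antagonist mode: compounds in DMSO were pinned onto BG1-Luc-4E2 cells alongside 17beta-estradiol agonist, incubated 21.5 h, and ERE-driven luciferase measured with ONE-Glo. Cytotoxicity was multiplexed using CellTiter-Fluor fluorescence.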
# [6] = qHTS assay to identify small molecule antagonists of the estrogen receptor alpha (ER-alpha) signaling pathway using the BG1 cell line - cell viability counter screen (AID 743081);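 note: compound given together with 17beta-estradiol as the ER stimulus; series mostly up to about 70 µM; nearly all actives have a fitted effect of over 45% in size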
# Aromatase (Homo sapiens) = Aromatase (Homo sapiens) (UniProt P11511); test: qHTS assay to identify aromatase inhibitors (AID 743083); note: series mostly up to about 70 µM; nearly all actives have a fitted effect of over 55% in size
# Aromatase (Homo sapiens), sequence (P11511 whole entry, looked up): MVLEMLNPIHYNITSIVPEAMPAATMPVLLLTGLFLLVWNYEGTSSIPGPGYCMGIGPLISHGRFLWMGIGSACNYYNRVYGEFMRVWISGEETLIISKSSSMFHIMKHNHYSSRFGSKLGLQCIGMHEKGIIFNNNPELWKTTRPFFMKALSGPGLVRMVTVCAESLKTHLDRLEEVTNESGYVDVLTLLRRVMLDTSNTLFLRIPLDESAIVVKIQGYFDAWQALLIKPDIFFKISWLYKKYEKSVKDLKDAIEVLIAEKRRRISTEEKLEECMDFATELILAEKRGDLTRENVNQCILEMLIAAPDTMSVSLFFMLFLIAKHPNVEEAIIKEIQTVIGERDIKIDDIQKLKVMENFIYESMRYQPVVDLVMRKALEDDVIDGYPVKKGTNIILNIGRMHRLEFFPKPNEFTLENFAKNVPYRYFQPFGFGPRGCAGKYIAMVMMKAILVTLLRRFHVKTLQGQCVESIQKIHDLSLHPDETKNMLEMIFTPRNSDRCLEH
# [7] = qHTS assay to identify aromatase inhibitors - cell viability counter screen (AID 743084);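 note: cells stimulated with testosterone during compound exposure; nearly all actives have a fitted effect of over 55% in size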
# [8] = molecular target: Aryl hydrocarbon receptor (Homo sapiens) (UniProt P35869); test: qHTS assay to identify small molecule that activate the aryl hydrocarbon receptor (AhR) signaling pathway (AID 743085); note: nearly all actives have a fitted effect of over 15% in size; note: potency is the fitted concentration of half-maximal effect;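 for activation: HG2L7.5c1 human HepG2 liver cells with stably integrated DRE-driven firefly reporter; series mostly up to about 70 µM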
# Aryl hydrocarbon receptor (Homo sapiens), sequence (P35869 whole entry, looked up): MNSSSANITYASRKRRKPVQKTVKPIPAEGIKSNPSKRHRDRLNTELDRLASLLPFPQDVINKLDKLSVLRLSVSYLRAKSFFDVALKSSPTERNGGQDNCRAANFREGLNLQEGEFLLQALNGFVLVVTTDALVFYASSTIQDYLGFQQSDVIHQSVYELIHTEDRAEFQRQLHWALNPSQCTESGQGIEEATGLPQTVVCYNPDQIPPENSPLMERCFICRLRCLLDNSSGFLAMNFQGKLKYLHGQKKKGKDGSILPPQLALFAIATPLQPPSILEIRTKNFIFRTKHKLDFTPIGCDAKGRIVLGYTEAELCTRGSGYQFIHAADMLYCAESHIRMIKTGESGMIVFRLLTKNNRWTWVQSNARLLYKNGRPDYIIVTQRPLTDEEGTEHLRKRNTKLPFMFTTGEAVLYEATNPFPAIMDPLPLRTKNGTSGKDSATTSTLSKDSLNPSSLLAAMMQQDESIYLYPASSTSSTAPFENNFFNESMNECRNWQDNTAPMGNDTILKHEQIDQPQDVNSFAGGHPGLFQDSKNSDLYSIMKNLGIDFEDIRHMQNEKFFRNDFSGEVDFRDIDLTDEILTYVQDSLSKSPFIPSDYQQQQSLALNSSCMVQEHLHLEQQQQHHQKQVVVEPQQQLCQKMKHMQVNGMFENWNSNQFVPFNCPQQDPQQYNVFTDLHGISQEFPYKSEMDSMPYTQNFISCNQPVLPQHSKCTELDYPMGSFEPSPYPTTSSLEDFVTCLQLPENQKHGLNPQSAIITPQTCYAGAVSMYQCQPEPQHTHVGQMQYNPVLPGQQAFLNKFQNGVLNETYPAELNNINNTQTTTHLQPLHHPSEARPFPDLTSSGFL
# Procedure, shortened: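 Luminescence read-out: ONE-Glo reagent, 30 min at room temperature, in HG2L7.5c1 HepG2 reporter cells treated 24 h at 37C. Viability was measured beforehand by CellTiter-Fluor fluorescence after 30 min at 37C.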
# [9] = qHTS assay to identify small molecule that activate the aryl hydrocarbon receptor (AhR) signaling pathway - cell viability counter screen (AID 743086);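 note: HepG2 liver cells carrying the AhR DRE luciferase reporter; series mostly up to about 70 µM; nearly all actives have a fitted effect of over 45% in size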
# Procedure, shortened: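 HepG2-AhR-luc (HG2L7.5c1) cells, 4000/well, treated 24 h at 37 C with compound; viability measured as CellTiter-Fluor fluorescence after 30 min in the same wells as the luciferase read.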
# [10] = molecular target: Peroxisome proliferator-activated receptor gamma (Homo sapiens) (UniProt P37231); test: qHTS assay to identify small molecule agonists of the peroxisome proliferator-activated receptor gamma (PPARg) signaling pathway (AID 743094; active = well fitted activation curve with a large enough effect in the signal ratio in the repeat runs, not every such curve was filed as active; the % refers to the signal ratio)
# Peroxisome proliferator-activated receptor gamma (Homo sapiens), sequence (P37231 whole entry, looked up): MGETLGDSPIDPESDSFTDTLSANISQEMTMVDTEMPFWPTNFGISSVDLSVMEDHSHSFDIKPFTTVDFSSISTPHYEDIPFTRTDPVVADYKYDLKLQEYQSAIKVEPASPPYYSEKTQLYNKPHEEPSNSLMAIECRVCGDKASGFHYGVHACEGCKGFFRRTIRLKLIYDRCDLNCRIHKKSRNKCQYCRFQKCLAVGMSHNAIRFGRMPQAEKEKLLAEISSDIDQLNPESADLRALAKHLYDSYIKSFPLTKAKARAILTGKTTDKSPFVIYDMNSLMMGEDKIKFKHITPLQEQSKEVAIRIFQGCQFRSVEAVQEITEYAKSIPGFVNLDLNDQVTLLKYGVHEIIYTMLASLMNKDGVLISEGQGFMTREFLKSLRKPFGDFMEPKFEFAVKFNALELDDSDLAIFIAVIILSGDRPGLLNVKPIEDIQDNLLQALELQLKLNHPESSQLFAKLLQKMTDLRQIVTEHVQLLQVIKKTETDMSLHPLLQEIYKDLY
# Procedure, shortened: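 Cell-based bla reporter, HEK293H background, PPARg-driven UAS. Pre-incubation 5 h, 37C, 5% CO2. Compound 17 h, 37C. Substrate 1 h RT; fluorescence.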
# [11] = molecular target: Peroxisome proliferator-activated receptor gamma (Homo sapiens) (UniProt P37231); test: qHTS assay to identify small molecule antagonists of the peroxisome proliferator-activated receptor gamma (PPARg) signaling pathway (AID 743191; calls by dose curve; note: series mostly up to about 63 µM; nearly all actives have a fitted effect of over 30% in size)
# Procedure, shortened: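 GeneBLAzer PPARg UAS-bla HEK293H cells, 5 h post-plating, exposed to compounds 17 h at 37C. LiveBLAzer B/G FRET substrate added for 1 h at room temperature; beta-lactamase reporter read by fluorescence intensity.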
# [12] = qHTS assay to identify small molecule antagonists of the peroxisome proliferator-activated receptor gamma (PPARg) signaling pathway - cell viability counter screen (AID 743194); note: nearly all actives have a fitted effect of over 55% in size
# Procedure, shortened: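 Cytotoxicity counter screen in PPARg-bla HEK293H cells, same wells as reporter assay. Compounds plus 50 nM rosiglitazone (final) for 17 h at 37 C, then viability read by CellTiter-Glo luminescence.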
# [13] = qHTS assay for small molecule agonists of the antioxidant response element (ARE) signaling pathway (AID 743202; active = well fitted activation curve with a large enough effect in the signal ratio in the repeat runs, not every such curve was filed as active; the % refers to the signal ratio; note: potency is the fitted concentration of half-maximal effect)
# Procedure, shortened: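 HepG2 ARE-bla cells; 16 h treatment at 37 C; FRET-based beta-lactamase fluorescence read after 2 h substrate incubation at room temperature.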
# [14] = qHTS assay for small molecule agonists of the antioxidant response element (ARE) signaling pathway - cell viability counter screen (AID 743203; calls by dose curve; note: nearly all actives have a fitted effect of over 55% in size)
# Procedure, shortened: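 Measured in the same wells as the beta-lactamase ARE reporter, this read-out is CellTiter-Glo luminescence from HepG2 ARE-bla cells given compounds for 16 hrs.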
# [15] = qHTS assay for small molecule activators of the heat shock response signaling pathway - cell viability counter screen (AID 743209); note: nearly all actives have a fitted effect of over 50% in size
# Procedure, shortened: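 Same-well multiplex: after 2.5 h room-temperature incubation with LiveBLAzer B/G substrate and fluorescence reading, CellTiter-Glo reagent was added to HSE-bla HeLa cells that had received compound for 5 h at 37 C; luminescence read after 30 min.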
# [16] = qHTS assay for small molecule activators of the heat shock response signaling pathway (AID 743210; active = well fitted activation curve with a large enough effect in the signal ratio in the repeat runs, with a control signal flat, not every such curve was filed as active; the % refers to the signal ratio;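 note: HeLa cells with beta-lactamase reporter driven by heat shock elements; series mostly up to about 63 µM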)
# Procedure, shortened: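 Following overnight attachment, HSE-bla HeLa cells received test compounds for 5 h at 37 C; beta-lactamase activity was then detected via FRET substrate fluorescence.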
# [17] = molecular target: Estrogen receptor (Homo sapiens) (UniProt P03372); test: qHTS assay to identify small molecule antagonists of the estrogen receptor alpha (ER-alpha) signaling pathway (AID 743069; active = well fitted curve in the direction sought with a large enough effect in the signal ratio in the repeat runs, not every such curve was filed as active; the % refers to the signal ratio; note: potency is the fitted concentration of half-maximal effect)
# Estrogen receptor (Homo sapiens), sequence (P03372 whole entry, looked up): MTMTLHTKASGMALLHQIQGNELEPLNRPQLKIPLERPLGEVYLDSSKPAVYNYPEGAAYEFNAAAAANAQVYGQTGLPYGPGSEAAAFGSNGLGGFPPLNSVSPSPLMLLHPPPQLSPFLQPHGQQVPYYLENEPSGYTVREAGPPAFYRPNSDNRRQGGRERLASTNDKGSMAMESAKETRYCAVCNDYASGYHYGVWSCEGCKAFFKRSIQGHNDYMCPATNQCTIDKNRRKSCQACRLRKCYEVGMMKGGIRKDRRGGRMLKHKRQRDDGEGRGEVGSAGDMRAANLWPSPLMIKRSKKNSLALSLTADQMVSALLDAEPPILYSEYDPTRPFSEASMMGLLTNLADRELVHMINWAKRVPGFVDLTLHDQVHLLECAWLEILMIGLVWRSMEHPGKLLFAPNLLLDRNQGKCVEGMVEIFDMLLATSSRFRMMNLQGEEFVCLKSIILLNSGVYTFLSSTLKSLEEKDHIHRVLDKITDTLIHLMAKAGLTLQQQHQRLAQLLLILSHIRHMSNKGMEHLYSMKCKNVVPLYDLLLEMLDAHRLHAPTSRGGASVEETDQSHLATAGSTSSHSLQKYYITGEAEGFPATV
# Procedure, shortened: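 In this cell-based reporter format, GripTite HEK293 cells harbouring ER-alpha-UAS-bla were grown overnight with 2% charcoal-stripped FBS, dosed with DMSO-dissolved compounds, then challenged with 17beta-estradiol. After 18 hr at 37C, beta-lactamase activity was detected by FRET fluorescence.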
# [18] = molecular target: Estrogen receptor (Homo sapiens) (UniProt P03372); test: qHTS assay to identify small molecule agonists of the estrogen receptor alpha (ER-alpha) signaling pathway (AID 743075; calls by dose curve)
# [19] = molecular target: Estrogen receptor (Homo sapiens) (UniProt P03372); test: qHTS assay to identify small molecule agonists of the estrogen receptor alpha (ER-alpha) signaling pathway using the BG1 cell line (AID 743079); note: nearly all actives have a fitted effect of over 20% in size
smiles,measurement,setting,value
CCN[C@@H]1C[C@H](N)[C@@H](OC2OC(CN)=CCC2N)[C@H](O)[C@H]1O[C@H]1OC[C@](C)(O)[C@H](NC)[C@H]1O (some centres undefined),Potency,[1],inactive
same,Potency,[2],inactive
same,outcome,[3],inactive
same,Potency,[4],inactive
same,Potency,[5],inactive
same,outcome,[6],inactive
same,outcome,Aromatase (Homo sapiens),inactive
same,Potency,[7],inactive
same,Potency,[8],inactive
same,Potency,[9],inactive
same,Potency,[10],inactive
same,"ratio activity, negative = inhibition",[11],-0.0427% [at 0.55 µM]
same,"activity change, negative = cytotoxicity",[12],-4.19% [at 0.55 µM]
same,activation,[13],-10.7% [at 0.756 µM]
same,"viability change, negative = cytotoxic",[14],-2.08% [at 0.756 µM]
same,"activity change, negative = cytotoxicity",[15],9.84% [at 0.55 µM]
same,activation,[16],-1.49% [at 0.55 µM]
C=CCCCCCCCCC(=O)OCC,Potency,[1],inactive
same,Potency,[2],inactive
same,outcome,[3],inactive
same,Potency,[17],inactive
same,Potency,[18],inactive
same,Potency,[19],inactive
same,outcome,[6],inactive
same,outcome,Aromatase (Homo sapiens),inactive
same,Potency,[7],inactive
same,Potency,[9],inactive
same,Potency,[10],inactive
same,outcome,[12],inactive
same,outcome,[14],inactive
same,outcome,[15],inactive
same,outcome,[16],inactive
CC(C)C1CCC(O)CC1 (centres undefined),Potency,[1],inactive
same,Potency,[2],inactive
same,outcome,[3],inactive
same,Potency,[4],inactive
same,outcome,[6],inactive
same,outcome,Aromatase (Homo sapiens),inactive
same,Potency,[7],inactive
same,Potency,[8],inactive
same,Potency,[9],inactive
same,Potency,[10],inactive
same,Potency,[11],inactive
same,outcome,[12],inactive
same,Potency,[13],inactive
same,outcome,[14],inactive
same,outcome,[15],inactive
same,outcome,[16],inactive
Nc1ccn([C@@H]2O[C@H](CO)[C@@H](O)C2(F)F)c(=O)n1,Potency,[1],0.168 µM (active)
same,Potency,[2],0.0422 µM (active)
same,outcome,[3],inactive
same,Potency,[17],4.77 µM [inhibitor] (active)
same,Potency,[18],inactive
same,Potency,[19],inactive
same,outcome,[6],inactive
same,outcome,Aromatase (Homo sapiens),inactive
same,Potency,[7],inactive
same,Potency,[8],inactive
same,Potency,[9],inactive
same,outcome,[12],inactive
same,outcome,[14],inactive
same,outcome,[15],inactive
same,outcome,[16],inactive
COc1cc(C(=O)NCc2ccc(OCCN(C)C)cc2)cc(OC)c1OC,Potency,[1],inactive
same,Potency,[2],inactive
same,outcome,[3],inactive
same,Potency,[17],inactive
same,Potency,[18],inactive
same,Potency,[19],inactive
same,outcome,[6],inactive
same,outcome,Aromatase (Homo sapiens),inactive
same,Potency,[7],inactive
same,Potency,[8],inactive
same,Potency,[9],inactive
same,Potency,[10],inactive
same,Potency,[11],inactive
same,outcome,[12],inactive
same,outcome,[14],inactive
same,outcome,[15],inactive
same,outcome,[16],inactive
CC(CC=O)CC(C)(C)C (centres undefined),Potency,[1],inactive
same,Potency,[2],inactive
same,outcome,[3],inactive
same,Potency,[17],inactive
same,Potency,[18],inactive
same,Potency,[19],inactive
same,outcome,[6],inactive
same,outcome,Aromatase (Homo sapiens),inactive
same,Potency,[7],inactive
same,Potency,[8],inactive
same,Potency,[9],inactive
same,Potency,[10],inactive
same,Potency,[11],inactive
same,outcome,[12],inactive
same,outcome,[14],inactive
same,outcome,[15],inactive
same,outcome,[16],inactive
CC(C)CC(C)(N)C#N (centres undefined),Potency,[1],inactive
same,Potency,[2],inactive
same,outcome,[3],inactive
same,Potency,[4],inactive
same,outcome,[6],inactive
same,outcome,Aromatase (Homo sapiens),inactive
same,Potency,[7],inactive
same,Potency,[8],inactive
same,Potency,[9],inactive
same,Potency,[10],inactive
same,Potency,[11],inactive
same,outcome,[12],inactive
same,Potency,[13],inactive
same,outcome,[14],inactive
same,outcome,[15],inactive
same,outcome,[16],inactive
COc1ccnc(CS(=O)c2nc3cc(OC(F)F)ccc3[nH]2)c1OC (centres undefined),Potency,[1],inactive
same,Potency,[2],inactive
same,outcome,[3],inactive
same,Potency,[4],inactive
same,Potency,[18],inactive
same,Potency,[19],inactive
same,Potency,[5],inactive
same,outcome,[6],inactive
same,outcome,Aromatase (Homo sapiens),inactive
same,Potency,[7],inactive
same,Potency,[8],3.35 µM (active)
same,Potency,[9],inactive
same,Potency,[10],inactive
same,outcome,[12],inactive
same,Potency,[13],27.5 µM (active)
same,outcome,[14],inactive
same,outcome,[15],inactive
same,outcome,[16],inactive
CCOc1ccccc1OCC,Potency,[1],inactive
same,Potency,[2],inactive
same,outcome,[3],inactive
same,Potency,[4],inactive
same,outcome,[6],inactive
same,outcome,Aromatase (Homo sapiens),inactive
same,Potency,[7],inactive
same,Potency,[8],inactive
same,Potency,[9],inactive
same,Potency,[10],inactive
same,Potency,[11],inactive
same,outcome,[12],inactive
same,Potency,[13],inactive
same,outcome,[14],inactive
same,outcome,[15],inactive
same,outcome,[16],inactive
O=CN(CCO)CCO,Potency,[1],inactive
same,Potency,[2],inactive
same,outcome,[3],inactive
same,Potency,[4],inactive
same,outcome,[6],inactive
same,outcome,Aromatase (Homo sapiens),inactive
same,Potency,[7],inactive
same,Potency,[8],inactive
same,Potency,[9],inactive
same,Potency,[10],inactive
same,Potency,[11],inactive
same,outcome,[12],inactive
same,outcome,[14],inactive
same,outcome,[15],inactive
same,outcome,[16],inactive
CC(=O)N[C@H]1[C@H]([C@H](O)[C@H](O)CO)OC(C(=O)O)=C[C@@H]1N=C(N)N,Potency,[1],inactive
same,Potency,[2],inactive
same,outcome,[3],inactive
same,Potency,[17],inactive
same,Potency,[18],inactive
same,Potency,[19],inactive
same,outcome,[6],inactive
same,outcome,Aromatase (Homo sapiens),inactive
same,Potency,[7],inactive
same,Potency,[8],inactive
same,Potency,[9],inactive
same,Potency,[10],inactive
same,outcome,[12],inactive
same,Potency,[13],inactive
same,outcome,[14],inactive
same,outcome,[15],inactive
same,outcome,[16],inactive
CCCn1cc[n+](C)c1C,Potency,[1],inactive
same,Potency,[2],inactive
same,outcome,[3],inactive
same,Potency,[4],inactive
same,outcome,[6],inactive
same,outcome,Aromatase (Homo sapiens),inactive
same,Potency,[7],inactive
same,Potency,[9],inactive
same,outcome,[12],inactive
same,outcome,[14],inactive
same,outcome,[15],inactive
same,outcome,[16],inactive
c1ccc2sc(SN3CCOCC3)nc2c1,Potency,[1],inactive
same,Potency,[2],inactive
same,outcome,[3],inactive
same,Potency,[4],inactive
same,outcome,[6],inactive
same,outcome,Aromatase (Homo sapiens),inactive
same,Potency,[7],inactive
same,Potency,[8],23.7 µM (active)
same,Potency,[9],inactive
same,Potency,[11],inactive
same,outcome,[12],inactive
same,outcome,[14],inactive
same,outcome,[15],inactive
same,outcome,[16],inactive
C[N+](C)(CCOc1ccccc1)Cc1cccs1,Potency,[1],inactive
same,Potency,[2],inactive
same,outcome,[3],inactive
same,Potency,[4],inactive
same,outcome,[6],inactive
same,outcome,Aromatase (Homo sapiens),inactive
same,Potency,[7],inactive
same,Potency,[8],inactive
same,Potency,[9],inactive
same,outcome,[12],inactive
same,Potency,[13],inactive
same,outcome,[14],inactive
same,outcome,[15],inactive
same,outcome,[16],inactive
CC(=O)OCC(=O)[C@@]1(O)[C@H](C)C[C@H]2[C@@H]3CCC4=CC(=O)C=C[C@]4(C)[C@@]3(F)[C@@H](O)C[C@@]21C,Potency,[1],inactive
same,Potency,[2],inactive
same,outcome,[3],inactive
same,Potency,[4],inactive
same,outcome,[6],inactive
same,outcome,Aromatase (Homo sapiens),inactive
same,Potency,[7],inactive
same,Potency,[8],inactive
same,Potency,[9],inactive
same,Potency,[10],inactive
same,Potency,[13],inactive
same,outcome,[14],inactive
same,outcome,[15],inactive
same,outcome,[16],inactive
Cc1ccccc1N=C(N)N=C(N)N,Potency,[1],inactive
same,Potency,[2],inactive
same,outcome,[3],inactive
same,Potency,[4],inactive
same,outcome,[6],inactive
same,outcome,Aromatase (Homo sapiens),inactive
same,Potency,[7],inactive
same,Potency,[8],inactive
same,Potency,[9],inactive
same,Potency,[10],inactive
same,outcome,[12],inactive
same,outcome,[14],inactive
same,outcome,[15],inactive
same,outcome,[16],inactive
COc1cc(C)nc(-n2nc(C)cc2OC)n1,Potency,[1],inactive
same,Potency,[2],inactive
same,outcome,[3],inactive
same,Potency,[4],inactive
same,outcome,[6],inactive
same,outcome,Aromatase (Homo sapiens),inactive
same,Potency,[7],inactive
same,Potency,[9],inactive
same,Potency,[10],inactive
same,Potency,[13],inactive
same,outcome,[14],inactive
same,outcome,[15],inactive
